Shown are actives, neighbours in structure and some others; about 3.2% of the full set was active somewhere.
CaV13 ICDI inh: Disruptors of the CACNA1D IQ motif to Ca2+-dependent inactivation inhibitor domain association, primary screening, Förster resonance energy transfer in intact living …; HEK cells, CFP/YFP FRET ICDI-IQ, plate reader, 10 min; percent FRET-ratio fall versus neutral wells; 340,000 compounds, 0.098% hits; inhibition, % at 12.3 µM; AID 743397;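 active = mean replicate inhibition of at least 30% and at least 1% of replicates passing that level; inconclusive = only one of the two criteria is met; inactive = neither criterion is met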
DENV2 CPE: protects cells from dengue virus 2 cytopathic effect. DENV2-infected cells, cytopathic effect rescue, plate reader. CPE inhibition, % at 9.99 µM. 350,000 compounds, 1.7% hits; in the data active = CPE inhibition above about 20%, passing the limit was not always enough; inconclusive = no clear call, values can overlap the other calls; tested in BHK-21 cells
PGC1a acetyl inh: PGC1a acetylation modulation, inhibitor mode; U2OS PGC1a acetylation, AlphaScreen anti-acetyl-lysine; with virally co-expressed GCN5 acetyltransferase; inhibition, % at 15.6 µM; 350,000 compounds, 0.17% hits;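 active = every replicate shows inhibition of at least 40%; inconclusive = mean inhibition at least 40% but some replicate below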
ERAP1 HTS inh: inhibitors of human ERAP1 aminopeptidase; recombinant ERAP1, Leu-AMC fluorescence, 60 min; inhibition, % at 10.7 µM; 340,000 compounds, 0.15% hits;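 active = mean replicate inhibition of at least 30%, or all replicates individually reaching that 30% level; inactive = mean below 30% and not every replicate reaching it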
Target sequence (Q9NZ08 whole entry, looked up): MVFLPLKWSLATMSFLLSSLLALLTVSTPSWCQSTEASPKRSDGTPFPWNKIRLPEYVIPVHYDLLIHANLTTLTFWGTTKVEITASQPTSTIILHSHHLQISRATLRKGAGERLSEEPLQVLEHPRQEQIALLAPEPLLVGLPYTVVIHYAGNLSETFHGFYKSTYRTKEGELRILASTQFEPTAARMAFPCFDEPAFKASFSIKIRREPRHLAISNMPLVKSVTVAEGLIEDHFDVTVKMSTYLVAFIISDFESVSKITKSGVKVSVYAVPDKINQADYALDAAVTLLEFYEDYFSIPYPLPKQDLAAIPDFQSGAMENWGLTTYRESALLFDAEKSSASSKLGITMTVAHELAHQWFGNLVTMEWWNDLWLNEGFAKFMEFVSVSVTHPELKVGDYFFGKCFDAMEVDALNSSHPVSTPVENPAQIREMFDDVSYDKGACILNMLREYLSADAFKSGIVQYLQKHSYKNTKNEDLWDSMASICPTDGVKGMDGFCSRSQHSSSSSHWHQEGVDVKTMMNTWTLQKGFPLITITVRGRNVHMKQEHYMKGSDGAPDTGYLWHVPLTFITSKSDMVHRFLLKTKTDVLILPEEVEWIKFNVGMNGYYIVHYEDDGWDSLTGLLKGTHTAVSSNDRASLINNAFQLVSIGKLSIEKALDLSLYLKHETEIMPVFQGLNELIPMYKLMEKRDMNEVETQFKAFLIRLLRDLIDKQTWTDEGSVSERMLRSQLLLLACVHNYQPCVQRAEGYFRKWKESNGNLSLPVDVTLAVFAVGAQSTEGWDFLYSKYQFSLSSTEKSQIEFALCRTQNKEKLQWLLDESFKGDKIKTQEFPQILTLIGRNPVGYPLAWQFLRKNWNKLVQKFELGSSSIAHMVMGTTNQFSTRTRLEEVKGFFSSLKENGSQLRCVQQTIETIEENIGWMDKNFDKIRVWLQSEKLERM
rRNA inh HTS: selective bacterial rRNA inhibition in E. coli. AID 720706. GFP signal change (wild-type ribosome), % (concentration not given with the values). 350,000 compounds, 1.6% hits. E. coli WT GFP vs humanized-ribosome RFP mutants, fluorescence, 24 h; active compounds read low; DMSO median 0, no signal -100;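 active = significant combined selectivity score with lowered wild-type GFP, culture density cut under 30%, mutant RFP and density less affected; inactive = any of these conditions unmet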
GSIS activator: primary screen for activators of insulin secretion dependent on glucose, INS-1E cells, GLuc reporter luminescence. INS-1E GLuc reporter insulin secretion, 2-3 h. activation, % at 16.6 µM. 370,000 compounds, 0.61% hits;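 active = lowest replicate activation of at least 40%, so every replicate reaches that level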
Of the large screens only hits and unclear results are named; the others gave an inactive call.

C1CCC2CCCCC2C1 (stereo not given)	DENV2 CPE 33 (no result: CaV13 ICDI inh)
C[C@]12C=CC(=O)C=C1C=C[C@@H]1C2CC[C@]2(C)C(=O)CCC12 (stereo not given in full)	rRNA inh HTS -28
O=S(=O)(NC1CCCC1)OCC(Cl)(Cl)Cl	DENV2 CPE 27
O=C(Cc1ccccn1)N1CCCCN2[C@H](C1)[C@@H](c1ccc(-c3ccccc3)cc1)[C@@H]2CO	DENV2 CPE 21 (no result: CaV13 ICDI inh)
CCCNC(=O)[C@H]1[C@H](CO)[C@H]2Cn3c(cccc3=O)[C@H]2N1CC	none (no result: CaV13 ICDI inh, PGC1a acetyl inh)
O=C(Cc1ccccc1)N1CCCCN2[C@H](CO)[C@@H](c3ccc(-c4ccccc4)cc3)[C@H]2C1	none (no result: CaV13 ICDI inh, DENV2 CPE, ERAP1 HTS inh)
O=C1NC2C(=CC(O)C(O)C2O)c2cc3c(c(O)c21)OCO3 (stereo not given)	DENV2 CPE 88, PGC1a acetyl inh 63
CC(C)CC#Cc1ccc([C@@H]2[C@H]3CN(C(=O)Cc4ccccn4)CCCCN3[C@H]2CO)cc1	none (no result: CaV13 ICDI inh)
CCN(CC)P(=O)(c1n(CC)cc[n+]1CC)N(CC)CC	ERAP1 HTS inh 109 (no result: PGC1a acetyl inh)
CC(=O)N1[C@@H]2Cn3c(ccc(-c4cccc(C(=O)N(C)C)c4)c3=O)[C@H]1[C@@H](C(=O)O)[C@@H]2CO	none (no result: CaV13 ICDI inh, DENV2 CPE, PGC1a acetyl inh, ERAP1 HTS inh)
Cc1cc(OCc2nn[nH]n2)c2c3c(c(=O)oc2c1)CCCC3	none (no result: DENV2 CPE, PGC1a acetyl inh, ERAP1 HTS inh, rRNA inh HTS, GSIS activator)
O=[N+]([O-])c1ccc(N2CCCCC2)c2ncccc12	rRNA inh HTS -43
COC(=O)C1=C(c2ccc(F)cc2OCc2ccccc2)C[C@@H]2CC[C@H]1N2C(=O)NCc1ccccc1	DENV2 CPE 68 (no result: PGC1a acetyl inh)
CCOC(=O)c1c(C)n(C(C)C)c2ccc(OC)cc12	rRNA inh HTS -28
C=CCN1[C@@H]2CN(C(C)=O)C[C@H]1C2c1ccc(Br)cc1 (stereo not given in full)	none (no result: CaV13 ICDI inh, DENV2 CPE, PGC1a acetyl inh, ERAP1 HTS inh)
CN1OC[C@@H]2CN[C@H](c3ccc(Br)cc3)C[C@@H]21	DENV2 CPE 26 (no result: ERAP1 HTS inh)
CC[C@H]1C=C(C(=O)N[C@@]2(C(=O)O)C[C@H]2CC)[C@H]2CCC(=O)[C@H]2C1	none (no result: CaV13 ICDI inh, rRNA inh HTS, GSIS activator)
CC12CCC3C(CCC4(O)CC(O)CCC34C=O)C1(O)CCC2C1=CC(=O)OC1 (stereo not given)	DENV2 CPE inconclusive (no result: PGC1a acetyl inh)
Cc1cccc(S(=O)(=O)N2[C@@H]3Cn4c(ccc(-c5ccccc5)c4=O)[C@H]2[C@@H](C(=O)O)[C@@H]3CO)c1	none (no result: CaV13 ICDI inh, PGC1a acetyl inh)
CCCC#Cc1ccc([C@H]2[C@H]3CN(C(=O)Cc4ccccn4)CCCCN3[C@H]2CO)cc1	DENV2 CPE 21 (no result: CaV13 ICDI inh)
O=C(NC[C@H]1CC[C@@H]2NC[C@@H]2O1)C1CCCC1	DENV2 CPE inconclusive (no result: CaV13 ICDI inh, rRNA inh HTS, GSIS activator)
O=[N+]([O-])c1ccc(N2CC2)c([N+](=O)[O-])c1	rRNA inh HTS -16 (no result: GSIS activator)
Cc1nc2ccccc2c(=O)n1-c1ccc(Br)cn1	none (no result: ERAP1 HTS inh)
O=c1[nH]sc2cc(F)ccc12	ERAP1 HTS inh 31 (no result: DENV2 CPE)
COC(=O)[C@H]1[C@H](CO)[C@H]2Cn3c(ccc(C4=CCCCC4)c3=O)[C@@H]1N2C(=O)NC(C)C	none (no result: CaV13 ICDI inh)
C=CC1CN2CCC1CC2c1[nH]c2ccccc2c1CCO (stereo not given)	none (no result: DENV2 CPE, PGC1a acetyl inh, ERAP1 HTS inh, rRNA inh HTS)
COc1ccc(C[C@H]2NC[C@H](O)[C@H]2OC(C)=O)cc1	PGC1a acetyl inh 90 (no result: rRNA inh HTS, GSIS activator)
O=C(Cc1ccccn1)N1CCCCN2[C@H](CO)[C@H](c3ccc(-c4ccccc4)cc3)[C@H]2C1	none (no result: CaV13 ICDI inh)
CCC(C)c1cnc(CC(C)C)c(=O)n1O (stereo not given)	DENV2 CPE 59 (no result: CaV13 ICDI inh)
c1ccc(N2[C@@H]3CC[C@H]2c2ccncc2C3)cc1	GSIS activator 48 (no result: PGC1a acetyl inh, rRNA inh HTS)
Cc1cc2c(C(C)C)c(O)c(O)c(C=O)c2c(O)c1-c1c(C)cc2c(C(C)C)c(O)c(O)c(C=O)c2c1O	rRNA inh HTS -7.7 (no result: GSIS activator)
CS(=O)(=O)N1CC2NC(C1)C2c1ccc(Br)cc1 (stereo not given)	none (no result: CaV13 ICDI inh, DENV2 CPE, PGC1a acetyl inh, ERAP1 HTS inh)
COC(=O)C1=C(c2ccc(Cl)c(C(F)(F)F)c2)C[C@@H]2CC[C@H]1N2C(=O)NCc1cc(C)oc1C(F)(F)F	DENV2 CPE 25
CS(=O)(=O)N1C[C@@H]2C(c3ccccc3)[C@H](C1)N2CC1CC1 (stereo not given in full)	none (no result: CaV13 ICDI inh, DENV2 CPE, PGC1a acetyl inh, ERAP1 HTS inh)
O=c1[nH]c(=O)n(Cc2ccc(F)cc2)c(O)c1/C=N/Nc1ccccc1	DENV2 CPE 34 (no result: PGC1a acetyl inh)
C/C=C/c1ccc([C@@H]2[C@H]3CN(C(=O)Cc4ccncc4)CCCCN3[C@H]2CO)cc1	DENV2 CPE 82 (no result: CaV13 ICDI inh)
O=C(Cc1cccnc1)N1CCCCN2[C@H](CO)[C@@H](c3ccc(C#CC4(O)CCCC4)cc3)[C@H]2C1	none (no result: CaV13 ICDI inh)
COC(=O)[C@@H]1[C@@H](CO)[C@@H]2Cn3c(ccc(-c4ccc(OC)cc4)c3=O)[C@H]1N2C(=O)c1ccccc1F	none (no result: CaV13 ICDI inh, PGC1a acetyl inh)
CN(C)CC#Cc1ccc([C@H]2[C@@H](CO)N3CCCCN(C(=O)Cc4ccccn4)C[C@H]23)cc1	DENV2 CPE 30 (no result: CaV13 ICDI inh)
COc1cccc2c1C(=O)c1c(O)c3c(c(O)c1C2=O)CC(O)(C(C)=NO)CC3OC1CC(N)C(O)C(C)O1 (stereo not given)	ERAP1 HTS inh 33
O=C(O)[C@@H]1[C@@H](CO)[C@@H]2Cn3c(ccc(-c4ccncc4)c3=O)[C@H]1N2C(=O)C1CCC1	none (no result: CaV13 ICDI inh, PGC1a acetyl inh)
COC(=O)[C@@H]1[C@@H](CO)[C@@H]2Cn3c(ccc(-c4cccc(C(=O)N(C)C)c4)c3=O)[C@H]1N2CC1CC1	none (no result: CaV13 ICDI inh, PGC1a acetyl inh)
C[N+](C)(C)CC#CCN1CCCC1=O	ERAP1 HTS inh 73
CCC(CO)(C(=O)OC1C[N+]2(C)CCC1CC2)c1ccccc1 (stereo not given)	ERAP1 HTS inh 72 (no result: DENV2 CPE)
COC(=O)[C@H]1[C@H](CO)[C@H]2Cn3c(ccc(-c4ccccc4OC)c3=O)[C@@H]1N2Cc1ccccc1	none (no result: CaV13 ICDI inh, DENV2 CPE, PGC1a acetyl inh, ERAP1 HTS inh)
CCOC(=O)[C@]12Cc3ccccc3[C@H]1N(CCC(=O)OC)C(=O)c1cc(OC)ccc12	DENV2 CPE 30 (no result: PGC1a acetyl inh, ERAP1 HTS inh)
C/C=C/c1ccc(C2[C@H]3CNC[C@@H]2N3CC2CC2)cc1 (stereo not given in full)	none (no result: CaV13 ICDI inh, PGC1a acetyl inh)
COC(=O)[C@@H]1[C@@H](CO)[C@@H]2Cn3c(ccc(-c4ccccc4)c3=O)[C@H]1N2C(=O)c1ccccc1F	none (no result: CaV13 ICDI inh, DENV2 CPE, PGC1a acetyl inh, ERAP1 HTS inh)
CC(C)NC(=O)N1C[C@@H]2N[C@H](C1)C2c1ccc(Br)cc1 (stereo not given in full)	none (no result: CaV13 ICDI inh, DENV2 CPE, PGC1a acetyl inh, ERAP1 HTS inh)
c1ccc(Cc2cnc(N3CCNCC3)nc2)cc1	ERAP1 HTS inh 64 (no result: PGC1a acetyl inh)
O=C(Cc1ccccn1)N1CCCCN2[C@H](CO)[C@@H](c3ccc(-c4ccc(F)cc4)cc3)[C@@H]2C1	none (no result: CaV13 ICDI inh)
CC(C)(C)n1nnnc1C(C1CC1)N1CCC2(CC1)C(=O)NCN2c1ccccc1 (stereo not given)	rRNA inh HTS -16 (no result: ERAP1 HTS inh)
O=C1NC2C(=CC(O)C(O)C2O)c2cc3c(cc21)OCO3 (stereo not given)	PGC1a acetyl inh 85
Oc1ccc2c3c1OC1c4oc5ccccc5c4C[C@@]4(O)[C@@H](C2)N(CC2CC2)CC[C@]314 (stereo not given in full)	DENV2 CPE inconclusive, rRNA inh HTS -20 (no result: CaV13 ICDI inh)

High-throughput results from PubChem BioAssay.
